# Source: PubChem BioAssay (National Center for Advancing Translational Sciences (NCATS))
# Hits are enriched below; roughly 11% of the tested compounds scored in any of these assays.
# PNC assembly inh: High Content Assay for Compounds that inhibit the Assembly of the Perinucleolar Compartment; PC3M PTB-GFP, PNC prevalence imaging, 16 h; active compounds read low; activity change (PNC), negative = inhibition, % at 10 µM; hit rate 3.1% among 140,000;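 active means readout at or below -70, meaning at least 70% loss of cells showing the perinucleolar compartment, a nuclear body marking cancer cells; inconclusive means readout between -30 and a set limit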;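 further: plate controls were DMSO wells for no effect and camptothecin positive control wells for full effect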
#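 Compounds are pinned in duplicate onto adhered PC3M cells stably expressing GFP-tagged PTB and incubated 16 h at 37 C. Cells are then fixed, nuclei stained with Hoechst, and PNC-positive cells counted.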
# ALDH1A1 inh: qHTS Assay for Inhibitors of Aldehyde Dehydrogenase 1 (ALDH1A1); Purified ALDH1A1, NADH fluorescence, propionaldehyde substrate; Potency, µM (titrated, usually from 75.3 µM), for the others: top-dose activity, negative = inhibition, most hits filed as inhibitors; hit rate 7.3% among 220,000; Aldehyde dehydrogenase 1A1 (Homo sapiens), P00352;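 further: potency means the concentration at half of the fitted maximal effect; plate controls were no enzyme wells and a reference inhibitor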
# HPGD block: qHTS Assay for Inhibitors of HPGD (15-Hydroxyprostaglandin Dehydrogenase). AID 894, 2007. Potency, µM, for the others: top-dose activity change, negative = inhibition, hits mostly inhibitors. 15-hydroxyprostaglandin dehydrogenase [NAD(+)] (Homo sapiens), P15428. purified HPGD, NADH fluorescence kinetic, PGE2 substrate. hit rate 4.3% among 150,000; further: potency means the concentration at half of the fitted maximal effect
# Target sequence (P15428 whole entry, looked up): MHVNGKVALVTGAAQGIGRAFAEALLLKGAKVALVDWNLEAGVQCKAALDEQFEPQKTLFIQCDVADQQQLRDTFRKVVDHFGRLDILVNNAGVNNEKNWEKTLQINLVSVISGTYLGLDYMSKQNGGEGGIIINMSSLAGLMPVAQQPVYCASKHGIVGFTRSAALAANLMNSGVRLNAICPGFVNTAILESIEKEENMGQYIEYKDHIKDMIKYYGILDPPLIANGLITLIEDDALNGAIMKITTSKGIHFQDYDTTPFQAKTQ
#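 NADH formation kinetics: reaction with 30 uM PGE2 and 1 mM NAD+ (final), 20 nM enzyme, Tris-HCl pH 8 with Tween 20, after 15 min compound preincubation at room temperature. Fluorescence change, last versus first of five reads.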
# An asterisk follows results filed as active; ? = inconclusive; · = no result shown; [ ] = dose if it differs, or a comment. Unless noted, the call rests on the fitted dose curve; in most records, active means well fitted inhibition curve with a large enough effect (not every such curve was filed as active); inconclusive means small, poorly fitted or top-dose-only effect, or another doubt; inactive means no such curve, though single readings can be large or run the other way. Unless noted, on the % scale 0 is the no-effect control and ±100 the full control effect.
SMILES,PNC assembly inh,ALDH1A1 inh,HPGD block
CCNc1nc(Oc2ccc(=O)n(-c3ccccc3)n2)nc(N(C)C)n1,62,1%,-6%
O=c1cc(-c2ccncc2)oc2ccccc12,17,-1%,-14%
O=C(O)CC(c1cccc([N+](=O)[O-])c1)N1Cc2ccccc2C1=O (stereo unspecified),·,0%,·
CCCCCC(=O)NC(=S)Nc1ccc(N2CCCCC2)c(Cl)c1,29,8%,·
O=C(Nc1ccc(C(=O)O)cc1)Nc1cccc([N+](=O)[O-])c1,-8,5%,-7%
Cc1nc(NC(=O)CCl)sc1C(=O)N(C)C,·,32µM*,·
CCNc1nc(OC)nc(Oc2ccc(=O)n(-c3ccccc3)n2)n1,-94*,-5%,-11%
CCc1ccc(NC(=O)c2cnn(-c3ccccc3)c2C2CCNCC2)cc1,·,4%,·
CC1CC(OC(=O)C(O)c2ccccc2)CC(C)(C)C1 (stereo unspecified),·,3%,-6%
COc1cc(Cl)ccc1NC(=S)N(CCN1CCOCC1)C1CCN(C(C)=O)CC1,·,0%,·
Cc1ccc(OC(=O)c2cc(C)nn2C(C)(C)C)cc1,·,16%,·
CCOC(=O)Cc1csc(NC(=O)C(C)c2ccc([N+](=O)[O-])cc2)n1 (stereo unspecified),·,4%,·
COc1cc(NC(=O)C2CCCO2)c(OC)cc1NC(=O)c1ccccc1 (stereo unspecified),17,-7%,-4%
CCCCc1cc2c(cn1)=C(OC(=O)c1cnc3ccccc3n1)C(C)(OC(=O)CC)C(=O)C=2 (stereo unspecified),·,3.2µM*,-8%
CN(C(=O)COc1ccccc1C(=O)NCCOc1ccccc1)c1ccccc1,22,6%,-3%
O=C(CSc1cccs1)Nc1cccc2ccccc12,?,28%,-8%
CCOc1ccc(NC(=O)CS(=O)(=O)c2cn(CC)c3ccccc23)cc1,-3,0%,-1%
COc1ccc(/C=C/C(=O)NC(=S)Nc2ccc(S(=O)(=O)Nc3cc(OC)ncn3)cc2)cc1,·,28µM*,·
COc1ccc(C(=O)N2CCC(C(=O)O)CC2)cc1,39,-6%,-3%
Cc1ccc(-n2ncc3c(NCc4ccco4)ncnc32)c(C)c1,?,-2%,3.5µM*
O=C(c1ccc(Cl)cc1)N(Cc1ccccc1F)N1C(=O)CCCC1=O,·,-1%,·
COc1ccc(S(=O)(=O)NCCSCc2ccco2)cc1Cl,?,20µM*,0%
Cn1cccc1Cc1nnc(SCC(=O)Nc2ccccc2F)n1CCc1ccccc1,11,25µM*,-14%
CCc1ccccc1OCc1nc2ccc(S(=O)(=O)N3CCOCC3)cc2[nH]1,-12,?,-21%
CCCN1C(=O)SC(CC(=O)Nc2ccccc2C)C1=O (stereo unspecified),47,10µM*,-3%
SMILES,PNC assembly inh,ALDH1A1 inh,HPGD block
COc1ccc(NC(=O)CC2C(=O)N(c3ccc(Cl)cc3)C(=S)N2CCc2ccncc2)cc1 (stereo unspecified),23,-8%,-10%
C/C=C/CSc1nc2c(c(=O)[nH]c(=O)n2C)n1CCC,1,?,-4%
Cc1cc(N2CCC(C)CC2)nc(-n2nc(C)cc2C)n1,-96*,-9%,-9%
O=C(c1cccc(Br)c1)c1cn(-c2ccccc2)nc1C(=O)c1ccccc1,8,16%,-22%
Cc1ccc(-c2nnc3ccc(SCC(=O)NCc4ccco4)nn23)cc1,?,-13%,-11%
NC(=O)CSc1ccc(-c2ccc(F)cc2)nn1,·,6%,·
OC(Cn1cncn1)c1ccc(Cl)cc1Cl (stereo unspecified),?,14%,-6%
COc1ccc(C(=O)NN=C(Cc2ccccc2)Cc2ccccc2)cc1OC,9,?,-11%
O=C(c1ccc(COc2ccccc2Cl)o1)N1CCN(c2ccccc2)CC1,?,?,-17%
Cc1ccc(-c2nnc3ccc(SCC(=O)N4CCCc5ccccc54)nn23)cc1,16,?,-13%
CCc1ccc2[nH]c(=O)c(CN(CCN3CCOCC3)C(=O)Nc3ccccc3F)cc2c1,-86*,-3%,-5%
COc1ccccc1C/C(N)=N/OC(=O)COc1ccc(C)cc1,30,-5%,-23%
COc1ccc(Cn2c(=O)[nH]c3cc(C(=O)NCCc4ccc(S(N)(=O)=O)cc4)ccc3c2=O)cc1,·,9%,·
FC(F)(F)c1ccc(N=Cc2sc(N3CCOCC3)nc2-c2ccccc2)cc1,54,?,-16%
O=C(CSc1nnc(-c2ccncc2)o1)Nc1ccccc1Cl,-90*,-5%,-8%
